Most compounds without a hit are left out; they make up all but 10% or so of the library.
SW480 rereplic – A quantitative high throughput screen for small molecules that induce DNA re-replication in SW480 colon adenocarcinoma cells | Potency, µM (top dose mostly 46.1 µM), for the others: at the highest dose re-replication activation, most hits filed as activators | hit rate 1.8% among 340,000 | AID 624297, 2012 | SW480 DNA re-replication, Hoechst DNA content imaging, 48 h; note: % of control where 0% means no effect; nearly all actives have a fitted effect of over 55% in size
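250 cells/well; 23 nL cpd via pin tool; 48 hr, 37 C, 5% CO2; Hoechst 40 min; imager read of total nuclear intensity, ex 405/em 500-530 nm.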
Gal4-VP16 FLuc – VP16 counterscreen qHTS for inhibitors of ROR gamma transcriptional activity; Drosophila S2 Gal4-VP16 UAS-luciferase, luminescence, 20 h; Potency, µM (titrated, usually from 53.6 µM), inactives show at the highest dose activity, negative = inhibition, most hits filed as inhibitors; hit rate 3.5% among 310,000; AID 2546, 2010;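 note: Gal4-VP16 expression switched on by copper sulfate through the metallothionein promoter; % is set by controls: 0 for no effect and ±100 for the full control effect; nearly all actives have a fitted effect of over 50% in size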
RORg inh – qHTS for inhibitors of ROR gamma transcriptional activity; Drosophila S2 Gal4-RORgamma UAS-luciferase reporter, 20 h; Potency, µM (titrated, usually from 53.6 µM), for inactives: at the highest dose activity change, negative = inhibition, hits mostly inhibitors; hit rate 5.4% among 310,000; AID 2551, 2010; note: % is set by controls: 0 for no effect and ±100 for the full control effect; nearly all actives have a fitted effect of over 60% in size
Target sequence (P51450 whole entry, looked up, the tested form may be a part): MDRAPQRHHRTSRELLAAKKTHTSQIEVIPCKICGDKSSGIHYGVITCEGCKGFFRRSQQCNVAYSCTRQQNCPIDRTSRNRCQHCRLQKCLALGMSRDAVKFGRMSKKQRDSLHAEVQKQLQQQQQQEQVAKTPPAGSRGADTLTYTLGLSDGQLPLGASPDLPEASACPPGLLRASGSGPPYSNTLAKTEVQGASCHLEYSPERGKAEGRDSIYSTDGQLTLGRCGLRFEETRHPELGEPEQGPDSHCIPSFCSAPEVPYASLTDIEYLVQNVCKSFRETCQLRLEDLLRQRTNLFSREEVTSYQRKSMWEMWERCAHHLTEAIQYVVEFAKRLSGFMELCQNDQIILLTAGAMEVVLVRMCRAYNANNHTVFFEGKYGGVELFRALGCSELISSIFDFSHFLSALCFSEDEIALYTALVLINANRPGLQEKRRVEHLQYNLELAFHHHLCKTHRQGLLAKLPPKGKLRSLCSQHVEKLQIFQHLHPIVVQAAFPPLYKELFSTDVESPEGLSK
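In this cell-based reporter format, copper sulfate (700 uM final) drives Gal4–ROR gamma fusion expression from a metallothionein promoter in Drosophila Schneider cells; compounds preincubated 1 hr, reporter read after 20 hr at ambient temperature.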
MCF10A rereplic – A quantitative high throughput screen for small molecules that induce DNA re-replication in MCF 10a normal breast cells; MCF 10A DNA re-replication, Hoechst nuclear intensity, 48 h; Potency, µM (series often up to 46.1 µM), for the others: at the highest dose activity, positive = re-replication, actives largely listed as activators; hit rate 2.9% among 350,000; AID 624296, 2012; note: % of control where 0% means no effect; nearly all actives have a fitted effect of over 50% in size
ELG1 repair inh – qHTS screen for small molecules that inhibit ELG1-dependent DNA repair in human embryonic kidney (HEK293T) cells expressing luciferase-tagged ELG1 | HEK293T ELG1-luciferase reporter, luminescence, 16 h; DNA damage induced by 5-fluorouridine | hit rate 2.3% among 330,000 | Potency, µM (top dose mostly 46.1 µM), inactives show top-dose activity change, negative = inhibition, most hits filed as inhibitors; note: % is set by controls: 0 for no effect and ±100 for the full control effect; nearly all actives have a fitted effect of over 55% in size
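Cells (2,000 per well) received 5-fluorouridine plus test compound or DMSO and were incubated 16 hr at 37 °C, 5% CO2. Luciferase activity was read by luminescence 30 min after ONE-Glo addition; signal suppression marked inhibition of damage-induced ELG1 function.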
* hit, by the source's call; u = inconclusive; x = no result given; [ ] = remark or other dose. Calls come from the whole dose curve; as a rule, active = well fitted curve in the direction sought with a large enough effect; inconclusive = small, poorly fitted or top-dose-only effect, or another doubt; inactive = no such curve, though single readings can be large; an effect the other way counts as inactive or inconclusive. Potency is the fitted concentration of half-maximal effect.

SMILES	SW480 rereplic	Gal4-VP16 FLuc	RORg inh	MCF10A rereplic	ELG1 repair inh
CC(=O)Nc1ccc(S(=O)(=O)N2CCN(Cc3ccccc3[N+](=O)[O-])CC2)cc1	7%	-2%	u	0%	9.2µM*
COc1ccc(C(=O)/C(=C\c2ccco2)N2C=CC=CC2=C(C#N)C#N)cc1	u	3.5µM*	4µM*	1.3µM*	u
COc1ccc(-c2nn(-c3ccccc3)cc2/C=C(\CC(=O)O)c2nc3ccccc3s2)cc1OC	2%	-1%	u	18µM*	1%
CCCC(C)NC(=O)CSc1nc(-c2ccccc2)cn1N (stereo unspecified)	-2%	-10%	14%	9%	u
CCn1cc(C(=O)NCC2CCCO2)c(=O)c2cc(S(=O)(=O)N(C)C3CCCCC3)ccc21 (stereo unspecified)	-5%	-2%	-5%	10%	16µM*
Cc1cc(-c2ccccc2)n[nH]1	-18%	-17%	-4%	0.65µM*	u
COC(=O)C1=CN(c2cc(C)cc(C)c2)C=C(C(=O)OC)C1c1ccc(OC)c(O)c1	u	10%	3%	20%	-13%
COC(=O)C1=C(C)NC(C)=C(C(=O)OC)C1c1ccc(C)o1	2%	0%	-1%	4%	0%
CC1(C)Cc2c(sc3nc(SCC(=O)NCc4ccco4)n(-c4ccccc4)c(=O)c23)CS1	-1%[9.22 µM]	15%	28%	7.1µM*	9%
COc1ccc(O)c(C=Nc2cc(NC(C)=O)c(Cl)cc2Cl)c1	-67%	6%	4%	2%	-1%
O=C(N/N=C\c1ccccc1O)c1ccccc1O	x	35µM*	1µM*	x	x
OC(CNCc1cccnc1)COc1ccc2ccccc2c1 (stereo unspecified)	-3%	1%	-14%	-9%	-19%
COc1ccc(-c2cc(C(F)F)n3ncc(C(=O)NCC4CCCO4)c3n2)cc1 (stereo unspecified)	u	-8%	4%	u	2.1µM*
Clc1ccc(C2Nc3cccc4cccc(c34)N2)c(Cl)c1	u	x	x	1%	x
Cc1nc2c(C#N)c(C)[nH]n2c(=O)c1Cc1ccccc1	2%	2%	-42%	3%	-14%
CS/C(Nc1cc(Cl)ccc1Cl)=C(/C#N)C(=O)c1ccco1	-10%	14µM*	10µM*	u	u
CN(O)/C=N/C(=S)Nc1ccc(Cl)cc1Cl	1%	1%	18µM*	2%	-3%
O=C(Oc1cccc(/C=N/Nc2nc(Nc3ccccc3)nc(N3CCOCC3)n2)c1)c1ccco1	u	7%	-6%	u	9.2µM*
CCCN(CCC)Cc1c(C(=O)N/N=C/c2ccsc2)nnn1-c1nonc1N	-5%	4%	-6%	0%	-15%
CC(=O)Nc1ccc(SCCN2CCN(CCc3ccccc3)CCC2=O)cc1	x	-16%	-22%	x	x
NC(=O)COC(=O)c1ccccc1Nc1ccc(SC(F)F)cc1	-4%	7%	27%	23µM*	15%
Cc1cccc(NC(=S)NNC(=S)NCc2ccccc2)c1	4%	1%	-25%	14%	8%
CC(=O)Nc1ccc(S(=O)(=O)Nc2ccccc2C(=O)N2CCOCC2)cc1	-7%	4%	-8%	0%	9%
COc1ccc(/C=N/OC(=O)c2ccc(Cl)cc2)c(Cl)c1OC	-6%	-8%	27%	-2%	13%
Cc1c(CCO)c(=O)[nH]n1C(=O)c1ccc(F)cc1	7%	11µM*	10µM*	3%	u
SMILES	SW480 rereplic	Gal4-VP16 FLuc	RORg inh	MCF10A rereplic	ELG1 repair inh
O=C(Nc1ccc(N2CCOCC2)cc1)C1CC(O)CN1S(=O)(=O)c1ccc(Cl)cc1 (stereo unspecified)	u	-5%[10 µM]	9%	-15%	8%
CCOc1cc(CNC(=O)CCCn2c(=O)c3cccn3c3cccnc32)cc(OCC)c1OCC	-5%	1%	45%	0%	16µM*
CCn1cc(C(=O)N[C@H](C(=O)NC(C)(C)CO)C(C)C)c(=O)c2cc3c(cc21)OCO3	u	8%	5%	u	2%
Cc1ccc(NC(=O)c2oc3ccc(Br)cc3c2C)cc1S(=O)(=O)N1CCOCC1	-4%	x	x	-1%	x
COC(=O)C1=C(C)NC(=S)NC1c1sccc1C (stereo unspecified)	7%	-10%	16µM*	-7%	-2%
COc1ccc(/C=N/N2C(=O)CSC2=S)cc1Br	-4%	x	x	-6%	0%
O=C(CSCc1cccc(Br)c1)NC1CC1	-1%	0%	36%	11%	10%
c1ccc(CN2CCN(c3nc4ccccc4c4ccccc34)CC2)cc1	3%	-6%	-9%	u	-17%
CCOc1ccccc1/C=C(/NC(=O)c1ccccc1)C(=O)N1CCCCC1	16%	-18%	14%	13%	u
Cc1cccc(NC(=O)COc2cccc3c2CCN(C)C3=O)c1C	-3%	u	u	0%	u
O=C(NC(=S)N1CCOCC1)c1cc2ccccc2o1	0%	3.2µM*	1µM*	u	u
O=S(=O)(O)c1cc(O)c2c(O)c(N=Nc3cc(Cl)ccc3O)c(S(=O)(=O)O)cc2c1	22%	u	u	-3%	u
CCN(CC)C(=O)[C@H]1C[C@H](CC(=O)NCc2ccco2)C(=O)N2CCc3c([nH]c4cc(-c5ccco5)ccc34)[C@]12C	1%	x	x	u	18µM*
Cc1ccc(OCCC(=O)OC(C)C(=O)Nc2c(C)n(C)n(-c3ccccc3)c2=O)cc1 (stereo unspecified)	-2%	x	x	-2%	6%
Cc1noc(C)c1CSCC(=O)N1CCN(c2ccc(F)cc2)CC1	-12%	u	u	-1%	11µM*
N#Cc1c(Nc2ccccc2C(F)(F)F)s[nH]c1=O	u	11µM*	14µM*	18µM*	6%
CCNC(=S)N1CCN(CCN2C(=O)c3cccc4cccc(c34)C2=O)CC1	6%	-2%	13%	0%	0%
Cc1ccc(S(=O)(=O)Nc2cccnc2)c(C)c1C	-9%	-6%	9%	1%	-15%
CCOc1ccc(OCCSc2ccc(S(=O)(=O)N3CCN(C)CC3)cn2)cc1	0%	x	x	20%	11%
CC(=O)Nc1ccc(SCC(=O)c2cc(C)n(-c3ccccc3)c2C)cc1	-2%	7%	2%	0%	u
Cc1sc2nc[nH]c(=S)c2c1-c1ccccc1	-4%	0.63µM*	0.28µM*	u	u
CCC(Cl)CC(Cl)C(Cl)C(Cl)C(Cl)C(C)Cl (stereo unspecified)	x	22%	3%	x	x
CCN(c1ccccc1)S(=O)(=O)c1cc(NC(=O)Nc2ccccc2C#N)ccc1Cl	-11%	-1%	u	3%	21µM*
Cn1ncc(Cl)c1C(=O)Nc1nnc(C2CC2)s1	-11%	-8%	10%	-3%	28%
NC(=O)N/N=C/c1sc(N2CCCCC2)nc1-c1cccs1	21µM*	x	x	23µM*	x

Screens from PubChem BioAssay.
